Assay outcomes: PubChem, National Center for Advancing Translational Sciences (NCATS)
Sfp inh = inhibitors of Bacillus subtilis Sfp phosphopantetheinyl transferase | Q9F4F7 | Biochemical Sfp PPTase activity, qHTS | Potency, µM, for the others: largest response in the series, negative = inhibition, usual class: inhibitors | actives 3.5% (n = 310,000) | AID 1490;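 note: the enzyme is Sfp with the accession as filed and its product quenches rhodamine fluorescence; 0% = enzyme reaction without inhibitor and -100% = no enzyme wells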
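Fluorescence-quenching assay: 15 nM Sfp-PPTase preincubated 15 min at room temperature with compound, then 5 uM rhodamine-CoA and 12.5 uM BHQ-2-labelled YbbR peptide added. Fluorescence (ex 525/em 598 nm) read at start and after 30 min; difference gives rate.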
VP16 counter = Gal4-VP16 reporter inhibition counter-screen | Drosophila S2 Gal4-VP16 UAS-luciferase, luminescence, 20 h | actives 3.5% (n = 310,000) | Potency, µM (highest dose often 53.6 µM), inactives show at the highest dose activity, negative = inhibition, most hits filed as inhibitors;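 note: Gal4-VP16 expression switched on by copper sulfate through the metallothionein promoter; nearly all actives have a fitted effect of over 50% in size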
RORgamma inh = ROR gamma (mouse) transcription inhibition | Potency, µM (top dose mostly 53.6 µM), inactives show at the top dose activity change, negative = inhibition, hits mostly inhibitors | AID 2551 | P51450 | actives 5.4% (n = 310,000) | Drosophila S2 Gal4-RORgamma UAS-luciferase reporter, 20 h; note: nearly all actives have a fitted effect of over 60% in size
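Read-out: Photinus luciferase luminescence; inhibitors lower reporter signal. Insect Schneider cells with Gal4-ROR gamma fusion under metallothionein promoter, UAS reporter; 700 uM final copper sulfate induction, 20 hr, ambient temperature.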
ALDH1A1 block = inhibitors of human aldehyde dehydrogenase 1A1 | P00352 | Potency, µM (titrated, usually from 75.3 µM), inactives show at the highest dose activity, negative = inhibition, hits mostly inhibitors | Purified ALDH1A1, NADH fluorescence, propionaldehyde substrate | actives 7.3% (n = 220,000); active = well fitted inhibition curve with a large enough effect, not every such curve was filed as active; inconclusive = small, poorly fitted or top-dose-only effect, or another doubt; inactive = no such curve, though single readings can be large or run the other way;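 note: plate controls were no enzyme wells and a reference inhibitor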
PLK1 PBD inh = PLK1 (human) polo-box domain binding inhibition. Potency, µM, inactives show max response, negative = inhibition, actives largely listed as inhibitors. Plk1 PBD binding of FITC phosphopeptide, fluorescence polarization. actives 2.8% (n = 360,000). P53350. AID 720504; note: series mostly up to about 57 µM; nearly all actives have a fitted effect of over 65% in size
Target sequence (P53350 whole entry, looked up, the tested form may be a part): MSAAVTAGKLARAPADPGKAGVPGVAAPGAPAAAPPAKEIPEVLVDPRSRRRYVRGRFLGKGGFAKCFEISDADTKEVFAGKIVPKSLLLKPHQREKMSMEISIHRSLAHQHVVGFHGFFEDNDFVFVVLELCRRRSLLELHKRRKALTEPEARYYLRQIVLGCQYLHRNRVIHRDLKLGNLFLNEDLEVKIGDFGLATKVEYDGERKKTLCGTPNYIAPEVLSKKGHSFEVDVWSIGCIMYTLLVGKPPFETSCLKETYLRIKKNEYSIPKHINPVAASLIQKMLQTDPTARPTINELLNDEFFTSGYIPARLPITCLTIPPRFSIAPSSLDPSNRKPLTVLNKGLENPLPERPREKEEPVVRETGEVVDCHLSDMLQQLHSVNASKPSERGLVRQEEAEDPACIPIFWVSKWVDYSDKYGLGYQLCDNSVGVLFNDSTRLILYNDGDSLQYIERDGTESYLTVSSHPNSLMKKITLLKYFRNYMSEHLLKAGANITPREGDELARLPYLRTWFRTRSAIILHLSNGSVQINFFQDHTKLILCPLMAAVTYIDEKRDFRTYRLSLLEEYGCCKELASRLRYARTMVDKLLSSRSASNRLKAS
Numbers without * were called inactive; ? = inconclusive; / = no result shown; [ ] = remark or other dose. A selection: hits, their analogues and other compounds. The true share with any hit is near 12%. Unless noted, calls come from the whole dose curve; as a rule, active = well fitted curve in the direction sought with a large enough effect; inconclusive = small, poorly fitted or top-dose-only effect, or another doubt; inactive = no such curve, though single readings can be large; an effect the other way counts as inactive or inconclusive. Unless noted, % is set by controls: 0 for no effect and ±100 for the full control effect; potency is the fitted concentration of half-maximal effect.

SMILES | Sfp inh | VP16 counter | RORgamma inh | ALDH1A1 block | PLK1 PBD inh
CC(C)(C)NC(=O)C(c1ccnc2ccccc12)n1c(=O)c(-c2ccco2)nc2ccccc21 (stereo not given) | / | / | / | / | -24%
C[C@@H]1NCC[C@H](CC(=O)O)[C@H]1CC(=O)O | / | / | / | 6%[13.5 µM] | /
CCOc1ccc(-c2csc(NC(=O)c3cccc(N4C(=O)CCC4=O)c3)n2)cc1 | 1% | 2% | -19% | / | -6%
CS(=O)(=O)N(Cc1ccc(C(=O)NC2CCCC2)cc1)c1ccccc1 | -11% | -2% | 5% | -9% | -14%
COc1ccc(OC)c(CN2C(=O)CSCC2(C)C(=O)Nc2c(C)cccc2C)c1 (stereo not given) | / | / | / | / | -6%
CC(C)CNC(=S)Nc1ccc(S(N)(=O)=O)cc1 | -15% | -9% | -4% | ? | ?
C[C@@H]1CN([C@H](C)CO)C(=O)CCCn2cc(nn2)CO[C@H]1CN(C)C(=O)C1CC1 | / | / | / | / | -5%
Cn1c(N)c(C(=O)COC(=O)C2(c3ccc(Cl)cc3)CCCC2)c(=O)n(C)c1=O | -4% | -5% | 35% | -3% | 3µM*
C/C(=N/NC(=O)c1cccc(C)c1)c1c(O)cc(C)oc1=O | 25% | 3.5µM* | ? | 32µM* | -10%
COc1ccc(C2Nc3ccccc3C(=O)N2c2ccc(C)cc2)cc1Cn1cc([N+](=O)[O-])cn1 (stereo not given) | 3% | 1% | 28% | 28µM* | -4%
C/C(CC(=O)NCc1ccccc1)=N\NC(N)=S | 45µM* | -2%[10 µM] | 10µM* | -10% | ?
CCn1ccnc1CN(C)C(=O)c1cc(COc2ccccc2SC)on1 | -2% | 3% | 1% | / | -10%
CCCCOc1ccccc1NC(=O)c1ccc(=O)[nH]c1 | 14% | -15% | -21% | 3% | 30µM*
NC(=S)N/N=C1\CCOc2ccc(Cl)cc21 | 1% | 8.9µM* | 3.2µM* | 1% | -6%
COc1ccc(OC)c(-n2nnnc2SCC(=O)O)c1 | -5% | 2% | -6% | -2% | -6%
Cc1cc(-c2csc3nc[nH]c(=S)c23)cc(C)c1C | 14% | 0.56µM* | 0.32µM* | 21% | -16%
O=C(Oc1cc(=O)n2ccccc2n1)c1ccccc1 | ? | -11% | 11% | -12% | 13µM*
CNc1nc2ccccc2n1/N=C/c1cccc(OC)c1OC | -10% | -22% | 13µM* | ? | 0%
COCCNC(=O)Cn1c(=O)n(CCCCCC(=O)Nc2ccccc2)c(=O)c2sccc21 | 10% | 7% | 39% | -8% | -10%
O=C(NC(=S)Nc1ccccn1)c1cccc([N+](=O)[O-])c1 | 18% | ? | 3.5µM* | -12% | -8%
Cc1ccsc1/C=N/n1c(-c2ccccn2)n[nH]c1=S | ? | ? | ? | ? | -9%
COc1ccc(NC(=S)Nc2ccc3nccnc3c2)cc1 | 45µM* | ? | ? | ? | -25%
CCOC(=O)c1ccc(N=c2sc(C(=O)OC)cc(=O)n2Cc2ccco2)cc1 | -19% | 8.9µM* | ? | 1.4µM* | -11%
O=[N+]([O-])c1cc([N+](=O)[O-])c2nonc2c1Nc1ccc(O)cc1 | ? | 13µM* | 11µM* | / | -15%
CCC(=O)Nc1ccc(SC#N)cc1C | -5% | ? | 13µM* | 2.5µM* | 13µM*
SMILES | Sfp inh | VP16 counter | RORgamma inh | ALDH1A1 block | PLK1 PBD inh
C=CCOc1c(Br)cc(CNc2nccs2)cc1OC | -9% | 18µM* | 13µM* | ? | -9%
CSc1oc(-c2ccccc2)nc1S(=O)(=O)c1ccc(F)cc1 | -7% | -1% | ? | -5% | -18%
CCOC(=O)c1sc(=S)n(C)c1C | -2% | 0% | 5% | -9% | -9%
O=C(Nc1c2c(nn1-c1ccc(F)cc1)CS(=O)(=O)C2)C12CC3CC(CC(C3)C1)C2 | 10% | -14% | 7% | 4µM* | 1%
CC(C)[C@H](NC(=O)C1CC(=O)N(c2ccc(F)cc2)C1)C(=O)N1CCCCC1 (stereo not given in full) | 7% | -9% | 0% | / | 3.4µM*
CCN=c1scc(C)n1/N=C/c1ccc(O)c(O)c1O | 8.9µM* | ? | 3.5µM* | 10µM* | 6.7µM*
O=C(c1cnccn1)N1CCC2(CC1)CN(Cc1cc(C(F)(F)F)cc(C(F)(F)F)c1)C2 | 12% | 0% | 6% | 4% | /
COc1cccc(-c2cccc(-c3nc(C(=O)NCCCN4CCOCC4)cc4c3[C@H](CCO)N(S(=O)C(C)(C)C)C4)c2)c1 (stereo not given in full) | / | / | / | / | -9%
CC(C)c1nnc(NC(=O)CSc2nc3ccccc3s2)s1 | 9% | 16% | ? | ? | -22%
CC(OC(=O)/C=C/c1ccco1)C(=O)Nc1cccc([N+](=O)[O-])c1 (stereo not given) | ? | 15% | 34% | ? | -4%
O=c1[nH]c2ccc(Cl)cc2c(O)c1Cc1ccccc1 | 50µM* | -11% | 3% | ? | -8%
CCc1nc2ccc(C(=O)NCc3ccc(OC)cc3)cn2c1N(C)C(=O)Cc1ccccc1 | / | / | / | / | -10%
O=c1cc(N2CCCCC2)c(-c2ccccc2)nn1Cc1c(Cl)cccc1Cl | ? | -14% | 9% | ? | 27µM*
CC(C)(C)c1ccc(COn2ccnc2)cc1 | 12% | 1%[10 µM] | 16% | -7% | -9%
Cc1ccc(N2C(=O)C3C4C=CC(CNC(=S)N5CCN(c6ccccc6)CC5)(O4)C3C2=O)cc1 (stereo not given) | 13µM* | ? | 10µM* | 0.63µM* | -19%
COc1cccc(C(=O)COC(=O)C(C)N2C(=O)c3ccccc3C2=O)c1 (stereo not given) | 2% | 3% | -7% | -15% | -3%
Cn1cccc1/C=N/n1c(-c2ccco2)n[nH]c1=S | ? | -4% | 11µM* | -8% | -5%
O=C(Nc1nnc(-c2ccncc2)o1)c1cccc(N2C(=O)CCC2=O)c1 | 56µM* | 10% | -26% | -6% | -4%
COC(=O)C1CCN(C(=O)COc2cc3sc(C)nc3c3sccc23)CC1 | 10% | 1% | -9% | 11µM* | -10%
COc1cccc(-n2nnc3c(=O)n(Cc4ccc(Br)cc4)cnc32)c1 | 35µM* | -13% | 18% | 9% | 1%
CN(C(=O)CSc1nc(N)cc(=O)[nH]1)C1CCCCC1 | / | / | / | / | -10%
COC(=O)/C(C#N)=C/c1ccc(-c2ccc(S(N)(=O)=O)cc2)o1 | -3% | -1% | -3% | / | -6%
CCCCS(=O)(=O)N1CCc2nc(-c3ccc(OC)cc3C)c3c(c2C1)CO[C@@H](c1ccccc1)C3 | 4% | / | / | 0.45µM* | /
O=C(CCSc1ccccn1)c1ccccc1 | 79µM* | ? | 20µM* | 0.25µM* | ?
CC(CCN(C)C)OC(=O)c1ccc(C(C)c2ccccc2)o1 (stereo not given) | 10% | 3% | 3% | 40µM* | -9%
COC(=O)CSc1nnc(CNC(=O)c2cccs2)n1-c1cc(OC)ccc1OC | 3% | -4% | -4% | 20µM* | -11%
